A selection: hits, their analogues and other compounds. The true share with any hit is near 3.1%.
EBV LMP1 NFkB: inhibitors of Epstein-Barr LMP1-induced NF-kappaB reporter; inhibition, % at 12.5 µM; 0.69% of 350,000 active; LMP1-induced NF-kappaB luciferase reporter cells, luminescence; in the data active = inhibition above about 41%;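 also: 0% = neutral control wells and 100% = reference inhibitor control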
TROY signal inh: inhibitors of TROY-dependent NF-kB signaling. inhibition, % at 10 µM. 0.98% of 360,000 active. Q293 LMP1-TROYcd NF-kB luciferase reporter, 4 h;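 active = compounds whose plate-normalised and pattern-corrected inhibition of the luciferase reporter signal at the single screening dose is 50% or more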
TWEAK-Fn14 inh: TWEAK-Fn14 signaling inhibition; TWEAK-stimulated Fn14 reporter cells, luciferase luminescence, 8 h; inhibition, % at 10 µM; 2% of 360,000 active; in the data active = inhibition above about 50%
PAX8 reporter: lowers PAX8-driven luciferase in RMG-I cells; RMG-I TPO-luciferase reporter, SteadyGlo, 24 h; inhibition, % at 12.6 µM; 1.2% of 360,000 active;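 active = mean replicate inhibition at least 60% with every replicate also reaching 60%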;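 also: luciferase light reporting Pax8 driven TPO promoter activity; plate controls were median of neutral control wells for no effect and mitoxantrone controls for full effect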
EWS-Fli block: EWS/Fli transcriptional activity inhibition; A673 NR0B1-luciferase reporter, viability-normalised; inhibition, % at 12.6 µM; 0.67% of 350,000 active;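 active = mean inhibition of at least 50% after viability correction, with every replicate also passing that limit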;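 also: firefly luciferase signal divided by Alamar Blue viability fluorescence both relative to DMSO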
LGR2 antag: blocks bursicon-induced cAMP signaling via Drosophila LGR2. 0.35% of 380,000 active. HEK293 LGR2, CRE-luciferase, bursicon-stimulated, 4 h. AID 720647. inhibition, % at 9.99 µM;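 active = drop in luminescence signal, shown as inhibition above about 50% in the replicate tests, limit read from the data, passing the limit was not always enough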;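 also: agonist challenge used bursicon conditioned medium at about half maximal strength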
An asterisk follows results filed as active.

What do the screens show for `Clc1cccc(-c2nc(-c3ccccn3)no2)c1`?
EBV LMP1 NFkB: 51.0*; TROY signal inh: 69.8*; TWEAK-Fn14 inh: 97.2*; PAX8 reporter: 34.7

How did COc1cccc(-c2ccc(C3[C@@H]4CN(S(=O)(=O)c5ccccc5)C[C@H]3N4)cc2)c1 (stereo partly specified) do in these assays?
PAX8 reporter: 8.9; EWS-Fli block: 12.1; LGR2 antag: -12.4

Results for C[C@H](CO)N1C[C@H](C)[C@@H](CN(C)C(=O)NC2CCCCC2)Oc2cc(C#Cc3cccc(F)c3)ccc2S1(=O)=O ?
PAX8 reporter: 16.1; EWS-Fli block: 1.1; LGR2 antag: 21.7

How did CCn1c2ccccc2c2cc(/C=N/NC(=O)c3ccc(O)cc3)ccc21 do in these assays?
EBV LMP1 NFkB: 84.3*; TROY signal inh: 11.7; TWEAK-Fn14 inh: 16.2; PAX8 reporter: 40.7; EWS-Fli block: 4.7; LGR2 antag: 18.9

How did CN(C)C(=O)c1ccc(-c2ccc([C@@H]3[C@@H](C#N)N(C(=O)C4CCOCC4)[C@H]3CO)cc2)cc1 do in these assays?
PAX8 reporter: -12.3; EWS-Fli block: 1.9; LGR2 antag: -3.9

How did CCOCCCNC(=O)c1ccc2c(c1)N=C(CC)c1cc(Br)ccc1S2 do in these assays?
EBV LMP1 NFkB: 16.1; TROY signal inh: 16.8; TWEAK-Fn14 inh: 21.2; PAX8 reporter: 91.4*; EWS-Fli block: 61.2*; LGR2 antag: 2.3

Results for COc1ccccc1-n1c(-c2ccccc2)n[nH]c1=S ?
EBV LMP1 NFkB: 46.4*; TROY signal inh: 7.4; TWEAK-Fn14 inh: -3.4; PAX8 reporter: 2.7; EWS-Fli block: -12.1; LGR2 antag: 0.3

How did O=C(/C=C/c1ccccc1)NC(NC(=S)Nc1ccc(Cl)cc1)C(Cl)(Cl)Cl (stereo unspecified) do in these assays?
EBV LMP1 NFkB: 37.9; TROY signal inh: 42.2; TWEAK-Fn14 inh: 67.2*

How did CCOC(=O)N1CCC(=NNC(=O)COc2ccc(C#N)cc2)CC1 do in these assays?
EBV LMP1 NFkB: 1.3; TROY signal inh: 4.9; TWEAK-Fn14 inh: -20.9; PAX8 reporter: 1.3; EWS-Fli block: -2.0; LGR2 antag: 2.6

How did COc1cccc(-c2cn(CC[C@H]3CC[C@@H](NS(=O)(=O)c4ccccc4Cl)[C@@H](CO)O3)nn2)c1 do in these assays?
PAX8 reporter: 6.0; EWS-Fli block: 11.4; LGR2 antag: -5.2

What do the screens show for `COC(=O)c1ccc(N2CCC(c3cc(-c4ccc(OC)cc4)n[nH]3)CC2)c([N+](=O)[O-])c1`?
EBV LMP1 NFkB: -10.3; TROY signal inh: 9.1; TWEAK-Fn14 inh: 24.7; PAX8 reporter: -17.4

How did C[C@@H]1CN([C@@H](C)CO)C(=O)c2cc(NC(=O)Nc3ccccc3)ccc2O[C@@H](C)CCCCO[C@@H]1CN(C)C(=O)C1CCCCC1 do in these assays?
PAX8 reporter: 0.3; EWS-Fli block: -7.2; LGR2 antag: 2.2

How did CN=c1scc(C)n1/N=C/c1cc(Br)c(O)c(Br)c1 do in these assays?
EBV LMP1 NFkB: 2.5; TROY signal inh: 4.9; TWEAK-Fn14 inh: -22.6; PAX8 reporter: 10.8; EWS-Fli block: 7.2; LGR2 antag: 1.7

How did COc1ccc(C(=O)N/C(=C/c2ccc(Cl)cc2)C(=O)Nc2ccc(C(=O)O)cc2)cc1 do in these assays?
EBV LMP1 NFkB: -8.9; TROY signal inh: -23.9; TWEAK-Fn14 inh: 99.6*; PAX8 reporter: -0.7; LGR2 antag: -7.8

How did C[C@@H]1CN([C@H](C)CO)S(=O)(=O)c2ccc(C#Cc3ccncc3)cc2O[C@H]1CN(C)S(=O)(=O)c1ccccc1 do in these assays?
EWS-Fli block: 28.1

Results for C[C@H]1CN([C@@H](C)CO)C(=O)c2cccc(NC(=O)C3CCCCC3)c2O[C@@H]1CN(C)S(=O)(=O)c1ccc(Cl)cc1 ?
PAX8 reporter: 6.9; EWS-Fli block: 9.6; LGR2 antag: -3.8

How did COc1ccc([Si](C)(C)[C@@H]2[C@@H](CCO)O[C@]3(C(=O)N(c4ccccc4)c4ccccc43)[C@H]2C)cc1 do in these assays?
PAX8 reporter: 93.1*; EWS-Fli block: 21.0

How did Cc1ccccc1/C=N/n1c(-c2ccccn2)n[nH]c1=S do in these assays?
EBV LMP1 NFkB: 1.6; TROY signal inh: 9.3; TWEAK-Fn14 inh: 6.6; PAX8 reporter: 9.6; EWS-Fli block: 9.0

What do the screens show for `N#C[C@@H]1[C@H](c2ccc(C#Cc3cccc(F)c3)cc2)[C@@H](CO)N1C(=O)C1CCC1`?
PAX8 reporter: 22.6; EWS-Fli block: 15.4; LGR2 antag: 71.8*

Bioassay records: PubChem BioAssay, several laboratories
